# The source made the active and inactive calls.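 How the source made its calls, unless noted: active means normalized viability below 100% at a tested concentration; inactive means the rest.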
# Legend:
# [1] = drug combination growth inhibition, ovarian cancer – cell-based, oncology-focused library, rucaparib conditional, profiling panel (AID 1508598); conditions: patient-derived ovarian cancer cells, CellTiter-Glo viability, 144 h, stronger effect = lower value
# [2] = chitosan synthesis blockers in C. neoformans – flow cytometry, Cibacron Brilliant Red staining (AID 1347148; call rule not given here;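 further: compound exposure lasted three days at 37 degrees C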); conditions: Cryptococcus neoformans chitosan, stronger effect = lower value; at 10 µM unless noted
# [3] = compounds altering circadian rhythm period length – cell-based, LOPAC library, luminescence reporter (AID 2774; call rule not given here;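 further: values are relative to mean of DMSO wells on each plate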); conditions: circadian reporter cells, at 7 µM, actives lie on both sides
# [4] = MELAS cybrid and Rieske KO viability enhancers – cell-based, MELAS cybrids, Rieske KO mouse fibroblasts, CellTiter-Glo, primary screen (AID 1508586;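 active means mean z-score across replicates of 1.96 or higher in either the MELAS or the Rieske mutant cell line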;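 further: z relative to plate mean and SD of compound and empty wells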); conditions: low glucose
# [5] = P. berghei load reduction in hepatocytes – cell-based, HepG2, luciferase luminescence, HepG2 viability, primary screen (AID 624349; in the data active means parasite load remaining mostly below about 12%, no sharp cut-off; inactive means mostly above about 10%;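 further: 100% = mean of DMSO negative control wells on the same plate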); conditions: P. berghei liver stage in HepG2, luciferase luminescence, concentration not given here; parasite load remaining: stronger effect = lower value; viability: measured here: HepG2 viability without parasites
# [6] = blockers of cellular phospholipid synthesis – cell-based, LOPAC library, screen 4, primary screen (AID 1347384; call rule not given here); conditions: animal cells, phospholipid biosynthesis inhibition screen; at 10 µM
# [7] = test system: Hepatitis C virus NS3 helicase; test: blockers of NS3h binding to ssDNA – biochemical, fluorescence polarization, LOPAC1280 library, primary screen (AID 687035; in the data active means inhibition above about 37%); conditions: Purified HCV NS3 helicase, Cy5-dT15 ssDNA binding fluorescence polarization; stronger effect = higher value; concentration not given here
# [8] = compounds altering Cy5-DNA-NS3h complex signal – biochemical, LOPAC1280, artefact control for HCV NS3 helicase inhibitor project (AID 687037; call rule not given here); conditions: Cy5-DNA-NS3h complex fluorescence interference counterscreen
# [9] = MELAS cybrid survival, CellTiter-Glo 48 h, stronger effect = higher value
# [10] = Rieske KO mouse fibroblast survival, CellTiter-Glo 72 h
smiles,measurement,setting,value
C/C(=C\c1csc(C)n1)[C@H]1C[C@@H]2O[C@@H]2CCC[C@H](C)[C@H](O)[C@@H](C)C(=O)C(C)(C)[C@H](O)CC(=O)O1,viability,"[1]; at 0.000305 µM, OCI-C5x cells, with rucaparib 10 µM, 100% = cells with rucaparib alone",72.1% (active)
same,viability,"[1]; at 0.000305 µM, OCI-C5x cells, without rucaparib",52.1% (active)
same,viability,"[1]; at 0.000305 µM, OCI-P5x cells, with rucaparib 20 µM, 100% = cells with rucaparib alone",73.7% (active)
same,viability,"[1]; at 0.000305 µM, OCI-P5x cells, without rucaparib",30% (active)
same,viability,"[1]; at 0.00122 µM, OCI-C5x cells, with rucaparib 10 µM, 100% = cells with rucaparib alone",41.4% (active)
same,viability,"[1]; at 0.00122 µM, OCI-C5x cells, without rucaparib",28.8% (active)
same,viability,"[1]; at 0.00122 µM, OCI-P5x cells, with rucaparib 20 µM, 100% = cells with rucaparib alone",57.4% (active)
same,viability,"[1]; at 0.00122 µM, OCI-P5x cells, without rucaparib",15.9% (active)
same,viability,"[1]; at 0.00488 µM, OCI-C5x cells, with rucaparib 10 µM, 100% = cells with rucaparib alone",27.2% (active)
same,viability,"[1]; at 0.00488 µM, OCI-C5x cells, without rucaparib",23.1% (active)
same,viability,"[1]; at 0.00488 µM, OCI-P5x cells, with rucaparib 20 µM, 100% = cells with rucaparib alone",51% (active)
same,viability,"[1]; at 0.00488 µM, OCI-P5x cells, without rucaparib",16.8% (active)
same,viability,"[1]; at 0.0195 µM, OCI-C5x cells, with rucaparib 10 µM, 100% = cells with rucaparib alone",29.1% (active)
same,viability,"[1]; at 0.0195 µM, OCI-C5x cells, without rucaparib",22% (active)
same,viability,"[1]; at 0.0195 µM, OCI-P5x cells, with rucaparib 20 µM, 100% = cells with rucaparib alone",53.1% (active)
same,viability,"[1]; at 0.0195 µM, OCI-P5x cells, without rucaparib",17% (active)
same,viability,"[1]; at 0.0781 µM, OCI-C5x cells, with rucaparib 10 µM, 100% = cells with rucaparib alone",29.4% (active)
same,viability,"[1]; at 0.0781 µM, OCI-C5x cells, without rucaparib",22.1% (active)
same,viability,"[1]; at 0.0781 µM, OCI-P5x cells, with rucaparib 20 µM, 100% = cells with rucaparib alone",57% (active)
same,viability,"[1]; at 0.0781 µM, OCI-P5x cells, without rucaparib",17.9% (active)
same,viability,"[1]; at 0.313 µM, OCI-C5x cells, with rucaparib 10 µM, 100% = cells with rucaparib alone",29.6% (active)
same,viability,"[1]; at 0.313 µM, OCI-C5x cells, without rucaparib",24% (active)
same,viability,"[1]; at 0.313 µM, OCI-P5x cells, with rucaparib 20 µM, 100% = cells with rucaparib alone",46.5% (active)
same,viability,"[1]; at 0.313 µM, OCI-P5x cells, without rucaparib",15.9% (active)
same,viability,"[1]; at 1.25 µM, OCI-C5x cells, with rucaparib 10 µM, 100% = cells with rucaparib alone",25.2% (active)
same,viability,"[1]; at 1.25 µM, OCI-C5x cells, without rucaparib",24.3% (active)
same,viability,"[1]; at 1.25 µM, OCI-P5x cells, with rucaparib 20 µM, 100% = cells with rucaparib alone",46.3% (active)
same,viability,"[1]; at 1.25 µM, OCI-P5x cells, without rucaparib",14.6% (active)
same,viability,"[1]; at 5 µM, OCI-C5x cells, with rucaparib 10 µM, 100% = cells with rucaparib alone",52.3% (active)
same,viability,"[1]; at 5 µM, OCI-C5x cells, without rucaparib",41.6% (active)
same,viability,"[1]; at 5 µM, OCI-P5x cells, with rucaparib 20 µM, 100% = cells with rucaparib alone",43.6% (active)
same,viability,"[1]; at 5 µM, OCI-P5x cells, without rucaparib",17.3% (active)
CCCCCCCCCCCCCC(=O)O[C@H]1[C@H](C)[C@]2(O)[C@H](C=C(CO)C[C@@]3(O)C(=O)C(C)=C[C@H]23)[C@H]2C(C)(C)[C@@]12OC(C)=O,fold fluorescence,[2],4.29 [at 81.1 µM] (inactive)
CN1C(=O)[C@@]23CC4=CC=C[C@@H](O)[C@@H]4N2C(=O)[C@]1(CO)SS3,fold fluorescence,[2],7.1 [at 153.2 µM] (inactive)
CC(C)[C@@H]1NC(=O)[C@H](C(C)C)OC(=O)[C@@H](C(C)C)NC(=O)[C@@H](C)OC(=O)[C@@H](C(C)C)NC(=O)[C@H](C(C)C)OC(=O)[C@@H](C(C)C)NC(=O)[C@@H](C)OC(=O)[C@H](C(C)C)NC(=O)[C@H](C(C)C)OC(=O)[C@H](C(C)C)NC(=O)[C@H](C)OC1=O,fold fluorescence,[2],7.5 [at 45 µM] (inactive)
CN1CCN(C(=O)OC2c3nccnc3C(=O)N2c2ccc(Cl)cn2)CC1 (stereo unspecified),period change,[3],-0.19 h (inactive)
same,z-score,[4]; [9],-0.0147 (inactive)
same,z-score,[4]; [10],0.36
COC(=O)[C@]1(O)C[C@@H]2O[C@@]1(C)n1c3ccccc3c3c4c(c5c6ccccc6n2c5c31)C(=O)NC4,parasite load remaining,[5],43.2% (inactive)
same,viability,[5],53.6%
same,fold fluorescence,[2],6.41 [at 10.7 µM] (inactive)
COC1=CC(=O)O[C@H](/C=C/c2ccccc2)C1,fold fluorescence,[2],3.69 [at 217.1 µM] (inactive)
N[C@H]1CCc2cc(O)c(O)cc2C1,fold fluorescence,[2],4.25 [at 279 µM] (inactive)
CC(C)[C@@]1(O)[C@H](OC(=O)c2ccc[nH]2)[C@]2(O)[C@]3(C)C[C@@]4(O)O[C@]5([C@@H](O)[C@H](C)CC[C@@]35O)[C@]2(O)[C@@]41C,fold fluorescence,[2],3.48 [at 101.3 µM] (inactive)
CCCC[C@H](C)[C@H](OC(=O)C[C@H](CC(=O)O)C(=O)O)[C@@H](C[C@H](C)C[C@@H](O)CCCC[C@H](O)C[C@@H](O)[C@@H](C)N)OC(=O)C[C@@H](CC(=O)O)C(=O)O,fold fluorescence,[2],2.99 [at 69.3 µM] (inactive)
N#CCCN,outcome,[6],inactive
CCN(CC)C(C)C(=O)c1ccccc1 (stereo unspecified),z-score,[4]; [9],0.648 (inactive)
same,z-score,[4]; [10],-0.333
CC(C)NC[C@H](O)c1ccc(N)c(C#N)c1,fold fluorescence,[2],4.74 [at 228 µM] (inactive)
C[C@H]1C2Cc3ccc(O)cc3[C@@]1(C)CCN2CC1CC1,inhibition,[7],0% (inactive)
same,fluorescence ratio (interference),[8],1 (inactive)
same,outcome,[6],inactive
CNc1ccc2oc(C[C@H]3OC4(CC[C@H]3C)O[C@@H](C(C)C(=O)c3ccc[nH]3)[C@@H](C)C[C@@H]4C)nc2c1C(=O)O (stereo partly specified),fold fluorescence,[2],5.79 [at 95.5 µM] (inactive)
C#CCN(C)[C@@H](C)Cc1ccccc1,period change,[3],0.185 h (inactive)
same,fold fluorescence,[2],5.04 [at 267 µM] (inactive)
O[C@@H]1[C@@H](O)[C@H](O)CN2CC[C@@H](O)[C@@H]12,fold fluorescence,[2],5.17 [at 264.3 µM] (inactive)
O=C1CS[C@@H](c2ccccc2Cl)c2cc(Cl)ccc2N1,fold fluorescence,[2],10.4 [at 154.2 µM] (inactive)
C=C1[C@@H](C)[C@H]2[C@H](Cc3ccccc3)NC(=O)[C@]23[C@H](OC(C)=O)/C=C/[C@](C)(O)C(=O)[C@@H](C)C/C=C/[C@H]3[C@@H]1O,fold fluorescence,[2],11.8 [at 98.5 µM] (inactive)
O[C@@H]1[C@@H]2[C@@H](O)CCCN2C[C@@H]1O,fold fluorescence,[2],5.36 [at 288.7 µM] (inactive)
COc1ccc(C(=O)OC2CCC3(C)C4CCC5C6(O)CC(O)C7(O)C(CN8CC(C)CCC8C7(C)O)C6(O)CC53OC24O)cc1OC (stereo unspecified),fold fluorescence,[2],11.6 [at 74.2 µM] (inactive)
C=C(C)[C@@H]1O[C@@H]2CC[C@]3(C)[C@](O)(CC[C@@H]4[C@H]5OC(C)(C)[C@@H]6C[C@H]7C(=C)Cc8c(Cl)cc9[nH]c(c5c9c8[C@]76O)[C@]43C)[C@@]23O[C@H]3[C@@H]1O,fold fluorescence,[2],6.21 [at 78.8 µM] (inactive)
C[C@@]1(CO)[C@H]2CC[C@@H]3C[C@H]4C[C@@]3(CC[C@@]4(O)CO)[C@]2(C)CC[C@@H]1O,fold fluorescence,[2],13 [at 147.7 µM] (inactive)
C=C1[C@@H](O)C2O[C@@]3(CCC2O[C@@H]1C(O)C[C@H](C)C1O[C@@]2(CCCCO2)CC[C@H]1C)CC[C@@H](/C=C/[C@@H](C)[C@@H]1CC(C)=C[C@@]2(O[C@H](C[C@@](C)(O)C(=O)O)CCC2O)O1)O3 (stereo partly specified),fold fluorescence,[2],14.3 [at 6.2 µM] (inactive)
CC1=C2C[C@@H]3[C@H](CC=C4C[C@H](O)CC[C@]43C)[C@H]2CC[C@@]12O[C@H]1C[C@@H](C)CN[C@@H]1[C@@H]2C,fold fluorescence,[2],14.9 [at 121.5 µM] (inactive)
CCNC(=O)[C@@H]1O[C@H](n2cnc3c(N)ncnc32)C(O)[C@@H]1O (stereo partly specified),fold fluorescence,[2],4.97 [at 162.2 µM] (inactive)
[Cl][Pt].[NH2-].[NH2-].c1ccncc1,outcome,[6],inactive
